{"source": "PubChem BioAssay (Tox21)", "note": "“And” between values parts separate entries of the source, which are not always exact repeats. Equal values may be shown once. Inconclusive results are not listed. Where a call stands in place of a potency, no number is given. The source made the active and inactive calls. Calls come from the whole dose curve; as a rule, active = well fitted activation curve with a large enough effect in the repeat runs; inconclusive = weak or mixed curves; inactive = no such curve, though single readings can be large or run the other way. Potency is the fitted concentration of half-maximal effect."}
{"assay": "qHTS assay for small molecules that induce genotoxicity in human embryonic kidney cells expressing luciferase-tagged ATAD5 (AID 651632); note: nearly all actives have a fitted effect of over 15% in size", "conditions": "HEK293T ATAD5-luciferase induction, 16 h; series mostly up to 83.3 µM", "excerpt": "U.S. Tox21 Program National Center for Advancing Translational Sciences [NCATS] NIH Chemical Genomics Center [NCGC] U.S. Environmental Protection Agency [EPA] National Institutes of Environmental Health Sciences [NIEHS] National Toxicology Program [NTP] U.S. Food and Drug Administration [FDA] Tox21 Assay Overview: As cancer cells divide rapidly and during every cell division they need to duplicate their genome by DNA replication. The failure to do so results in the cancer cell death. Based on this concept, many chemotherapeutic agents were developed but have limitations such as low efficacy and severe side effects etc. A new cell based assay was developed to find the compounds that effectively block DNA replication either by directly damaging DNA or by inhibiting other cellular mechanisms. Enhanced Level of Genome Instability Gene 1 (ELG1; human ATAD5) protein levels increase in response to various types of DNA damage. Using a luciferase reporter-gene tagged with ATAD5, a cell-based assay [developed by Kyungjae Myung, NHGRI, NIH] was used to measure the induction of ATAD5 in human embryonic kidney cells (HEK293T). So, increase in luciferase activity can be used to identify the compounds that cause genetic stress.\nTox21 Assay Protocol Summary: For genotoxicity screening, 2,000 cells in 5 uL/well were dispensed into white, solid-bottom 1536-well plates using a Multidrop Combi (Thermo Scientific) dispenser. Following transfer of 23 nL compound or DMSO vehicle by a pin tool, the plates were incubated 16 hr at 37C and 5% CO2. 5 ul Amplite (AAT Bioquest, Inc.) was then added to each plate and following 30 min incubation at room temperature, luciferase activity was quantified on a ViewLux CCD-based plate reader."}
{"smiles": "OC[C@@H](O)[C@@H](O[C@@H]1O[C@H](CO)[C@H](O)[C@H](O)[C@H]1O)[C@H](O)[C@@H](O)CO", "Potency": "inactive"}
{"smiles": "Cc1ccc([N+](=O)[O-])c(C)c1", "Potency": "inactive"}
{"smiles": "C=C[C@H]1CN2CC[C@H]1C[C@@H]2[C@@H](O)c1ccnc2ccc(OC)cc12", "Potency": "inactive"}
{"smiles": "O=C(O)c1ccc(O)cc1", "Potency": "inactive"}
{"smiles": "OCCNCCO", "Potency": "inactive"}
{"smiles": "CCCCCC=O", "Potency": "inactive"}
{"smiles": "Clc1ccc(Sc2cc(Cl)c(Cl)cc2Cl)cc1", "Potency": "inactive"}
{"smiles": "C=C[Si](OCCOC)(OCCOC)OCCOC", "Potency": "inactive"}
{"smiles": "COc1ccc(-c2coc3cc(O)cc(O)c3c2=O)cc1", "Potency": "1.38 µM (active) and 3.86 µM (active)"}
{"smiles": "O=C(O)c1cc(=O)[nH]c(=O)[nH]1", "Potency": "inactive"}
{"smiles": "C/C=C/C(=O)N(CC)c1ccccc1C", "Potency": "inactive"}
{"smiles": "CCCOCCO", "Potency": "inactive"}
{"smiles": "COc1ccc(C(=O)c2ccccc2O)c(O)c1", "Potency": "inactive"}
{"smiles": "CCCCCC1C(=O)CCC1CC(=O)OC", "note": "(stereo not given)", "Potency": "inactive"}
{"smiles": "CCCCCCCC/C=C\\CCCCCCCC(=O)O", "Potency": "inactive"}
{"smiles": "C1COCCN1", "Potency": "inactive"}
{"smiles": "CC(C)(C)c1cccc(C(C)(C)C)c1O", "Potency": "inactive"}
{"smiles": "O=[Se](O)O", "Potency": "inactive"}
{"smiles": "Cc1cccc(Nc2ccccc2C(=O)O)c1C", "Potency": "inactive"}
{"smiles": "Cc1ccc(C)c(O)c1", "Potency": "inactive"}
{"smiles": "CC(C)=CCO", "Potency": "inactive"}
{"smiles": "CCCCCCCCCCCCCO", "Potency": "inactive"}
{"smiles": "Nc1ccc2c(c1)C(=O)c1ccccc1C2=O", "Potency": "4.77 µM (active) and 7.7 µM (active)"}
{"smiles": "[O-]/[N+](=N\\O)c1ccccc1", "Potency": "inactive"}
{"smiles": "CC(=O)Oc1ccc(C(c2ccc(OC(C)=O)cc2)c2ccccn2)cc1", "Potency": "inactive"}
{"smiles": "C=CCCCCCCCCCC", "Potency": "inactive"}
{"smiles": "FC(F)(F)C(Cl)Br", "note": "(stereo not given)", "Potency": "inactive"}
{"smiles": "CC1(C)OC(=O)NC1=O", "Potency": "inactive"}
{"smiles": "Nc1ccc(O)c(N)c1", "Potency": "inactive"}
{"smiles": "COC(=O)C(C)Oc1ccc(Oc2ncc(C(F)(F)F)cc2Cl)cc1", "note": "(stereo not given)", "Potency": "inactive"}
{"smiles": "CCCCCCC(C)O", "note": "(stereo not given)", "Potency": "inactive"}
{"smiles": "CC(=O)OC(C)C", "Potency": "inactive"}
{"smiles": "CCOC(=O)C(C)Oc1ccc(Oc2cnc3cc(Cl)ccc3n2)cc1", "note": "(stereo not given)", "Potency": "inactive"}
{"smiles": "C=CC(C)(O)CCC=C(C)C", "note": "(stereo not given)", "Potency": "inactive"}
{"smiles": "O=S1(=O)CCCO1", "Potency": "inactive"}
{"smiles": "CCC/C=C/C=O", "Potency": "inactive"}
{"smiles": "CCc1cccc2c3c([nH]c12)C(CC)(CC(=O)O)OCC3", "note": "(stereo not given)", "Potency": "inactive"}
{"smiles": "CC[C@]12CCCN3CCc4c(n(c5ccccc45)[C@@](O)(C(=O)OC)C1)[C@@H]32", "Potency": "inactive"}
{"smiles": "C=C1C[C@H]2[C@@H]3C=C(C)C4=CC(=O)CC[C@]4(C)[C@H]3CC[C@]2(C)[C@@]1(OC(C)=O)C(C)=O", "Potency": "inactive"}
{"smiles": "CN(Cc1cnc2nc(N)nc(N)c2n1)c1ccc(C(=O)N[C@@H](CCC(=O)O)C(=O)O)cc1", "Potency": "inactive"}
